The values below come from PubChem BioAssay AID1454 (National Center for Advancing Translational Sciences (NCATS), 2008).

Each structure is given as a SMILES string. The campaign covered roughly 130,000 compounds. About 550 (0.42%) were called active. About 4% were inconclusive and are not listed. Many of the other results were omitted from the sample, so actives are more common in it than they were. Unmarked numbers belong to inactive results. The call rests on the fitted dose curve; in most records, active means well fitted inhibition curve with a large enough effect; inconclusive means small, poorly fitted or top-dose-only effect, or effect the other way; inactive means flat fitted curve, though single readings scatter.
Potency means the concentration at half of the fitted maximal effect.

This assay can be described thus: qHTS Assay for Inhibitors of the ERK Signaling Pathway using a Homogeneous Screening Assay; Stimulation with EGF. Further: nearly all actives have a fitted effect of over 55% in size.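 On activity change, negative = inhibition: plate controls were stimulated vehicle wells for no effect and unstimulated vehicle basal for full effect.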 As to conditions: HEK293-V1b, EGF-stimulated phospho-ERK AlphaScreen; series mostly up to 11.5 µM; activity change, negative = inhibition: at the top concentration. From the text:
NIH Chemical Genomics Center [NCGC]
NIH Molecular Libraries Screening Centers Network [MLSCN]
Assay Submitter (PI): Dr. Wei Zheng, NCGC/NIH
The Ras/extracellular-signal-regulated kinase (ERK) mitogen activated protein (MAP) kinase signaling pathway (ERK1/2 cascade) plays a key role in transmitting signals from the cell surface to the nucleus (Nishida and Gotoh 1993; Chang and Karin, 2001). The cascade is initiated by the small G-protein Ras, which recruits Raf from the cytosol, where activation occurs. Alternatively, this pathway can be activated by elevating intracellular cAMP, or by activation of a receptor tyrosine kinase as epidermal growth factor receptor.
Activation of the ERK pathway is essential in increased cell division and cell survival. Sustained and constitutive activation of the ERK pathway, however, has been linked to uncontrolled cell proliferation, increased cell survival, and tumor progression. Thus, the ERK has been as an attractive target for cancer chemotherapy in the past few years (Sebolt-Leopold and Herrera, 2004). Given its physiological and pathological importance, assessment of ERK phosphorylation has been broadly performed in both basic research and drug discovery. Most assays for the measurement of ERK phosphorylation use the antibody-based detection methods, such as western blot and ELISA. These assays require multiple reagent additions with cell wash steps and are not suitable for high throughout screening.
The current cell-based ERK phosphorylation assay was performed using AlphaScreen platform. AlphaScreen is a two bead-based proximity-dependent chemical energy transfer luminescent assay platform. The assay reagents (ERK SureFire(TM) kit) were supplied from TGR BioSciences (Australia). In the presence of specific antibodies, phosphorylated ERK will bring "donor" and "acceptor" beads to a proximity range (<200 nm), and subsequently lead a chemical luminescent reaction upon exciting donor beads with 680 nm laser. To exclude the assay-related false positives, we used a biotinylated rabbit IgG to perform counter-screen. The biotinylated antibody mimics the phosphorylated ERK1/2 for bringing streptavidin coated beads and protein-A coated beads to a proximity range for the AlphaScreen detection.
NCGC Assay Protocol Summary:
HEK293 cells stably expressing type-1 vasopressin receptor (V1b) were maintained in DMEM medium (Invitrogen, Carlsbad, CA) at 37C under a humidified atmosphere containing 5% CO2 and 95% air. The medium contained 10% FBS, 2 mM L-glutamine, non-essential amino acid, pyruvate and 50 U/ml penicillin and 50 ug/ml streptomycin (Invitrogen). The aliquots of frozen cells were stored at -135C and used for the compound screening. All compounds were screened as titrations from 0.6 nM to 46 uM final concentration. Epidermal growth factor (EGF) was used to stimulate the ERK phosphorylation pathway. The ERK phosphorylation in cells was determined using an AlphaScreen assay kit provided by […]. Data were normalized to the controls for basal activity (DMSO only) and 100% activation (25 nM EGF). AC50 values were determined from concentration-response data modeled with the standard Hill equation.
(1) Seed 4 ul/well of resuspended frozen HEK293 cells containing 2000 cells in white 1536-well plates for overnight with 1% FBS at 37C under a humidified atmosphere containing 5% CO2 and 95% air.
(2) Add 23 nL compounds in DMSO solution. The final titration was 0.6 nM to 46 uM.
(3) Incubate at 37C for 30 min.
(4) Dispense 0.5uL EGF (25 nM in final)
(5) Incubate at 37C for 5 min.
(6) Dispense 0.5uL of 1:2 diluted 5x lysis buffer.
(7) Incubate at 37C for 10 min.
(8) Dispense 1.5uL of mixture of activation buffer and reaction buffer with AlphaScreen beads (streptavidin donor beads and protein-A acceptor beads, 10 ng/well for each).
(9) Incubate at room temperature for 5 hr.
(10) Detect the assay plate in an EnVision plate reader (PerkinElmer) using the AlphaScreen detection mode.
[…]
Turning to `CN(C)S(=O)(=O)c1ccc(Cl)c(NC(=O)COC(=O)CC(NC(N)=O)c2ccc(Cl)cc2)c1` (stereo not given), the “activity change, negative = inhibition” value is 9.73% [at 57.5 µM].
For the molecule `O=C(/C=C/c1ccc(Cl)c([N+](=O)[O-])c1)c1ccc(O)cc1`, the “activity change, negative = inhibition” value was 2.12% [at 57.5 µM].
`CCCn1nc(Oc2nc(NC(C)C)nc(N(C)C)n2)ccc1=O`: the “activity change, negative = inhibition” value is -6.22%.
Consider `COc1ccc(CCNC(=O)C(=O)NCC2CCNCC2)cc1OC`, for which the “activity change, negative = inhibition” value is -2.48% [at 57.5 µM].
Same read-out and setting: the same measure for `CCC/C(C)=N\Nc1nc2c(c(=O)n(C)c(=O)n2C)n1C`: 2.86% [at 57.5 µM]; for `O=C(NCc1cccs1)c1cc(-c2ccccn2)nc2ccc(Br)cc12`: 8.18%; for `Cc1ccnc(NC(=O)c2ccc(Cl)c([N+](=O)[O-])c2)c1`: -6.64%.
Regarding `Cc1ccc(CN(Cc2cccnc2)C(=S)Nc2cc(Cl)ccc2C)cc1`, the “activity change, negative = inhibition” value was 4.9%.
Same read-out and setting: for `Cn1nnc(NC(=S)NC(=O)c2ccccc2)n1` the value was -2.19% [at 57.5 µM]; for `Fc1ccc(-c2csc(-c3ccc(C4SCCS4)cc3)n2)cc1F`, -5.85% [at 57.5 µM].
`Cc1nn(CC(=O)N/N=C/c2ccc(F)cc2)c(C)c1[N+](=O)[O-]`: the “activity change, negative = inhibition” value was -5.16% [at 57.5 µM].
Turning to `COc1ccc2nc(Nc3nc(-c4cc5ccccc5oc4=O)cs3)sc2c1`, the “activity change, negative = inhibition” value was 2.77%.
With `O=C(Cn1cnc2ccccc2c1=O)Nc1cccc(S(=O)(=O)N2CCCCC2)c1`, the “activity change, negative = inhibition” value was 14.9% [at 57.5 µM].
With `CN(CCc1cn[nH]c1)C(=O)CC1C(=O)NCCN1Cc1cccc(Oc2ccccc2)c1` (stereo not given), the “activity change, negative = inhibition” value is -15.3%.
On to `CN=C1C=C/C(=N/N=c2\ccn(O)cc2C)C=C1C`, for which the Potency was 17.8 µM (active).
For the molecule `CC(=O)N(OCc1ccc(OC(C)C)c(Cl)c1)C(C)=O`, the “activity change, negative = inhibition” value was 3.04% [at 57.5 µM].
The same measure, in the same setting: the same measure for `CN(C)CCCn1c(SCCN2C(=O)c3ccccc3C2=O)nc2ccccc2c1=O`: -9.18%.
Same read-out and setting: for `CCOC(=O)c1ccccc1NS(=O)(=O)c1ccc(OC)cc1` the value was 12.6%.
For the molecule `O=C(NCc1csc(-c2cccs2)n1)C1CC1`, the “activity change, negative = inhibition” value is 3.28% [at 57.5 µM].
For `CCNC(=O)CC1C(=O)N(c2ccc(F)cc2)C(=O)N1Cc1cccs1` (stereo not given), the “activity change, negative = inhibition” value was -4.27%.
Turning to `CS(=O)(=O)N(CC(=O)N1CCCC1)Cc1ccccc1`, the “activity change, negative = inhibition” value was -2.52%.
For the molecule `CC1(C)CC(N(Cc2ccccc2)C(=O)Cc2ccccc2)CCO1` (stereo not given), the “activity change, negative = inhibition” value was 9.74%.
As to `CC1=NN(c2ccccc2)C(=O)C1C(=O)c1ccc([N+](=O)[O-])cc1` (stereo not given), the “activity change, negative = inhibition” value is 3.98%.
Turning to `Clc1ccc(Nc2ncnc3c2nnn3Cc2ccccc2)cc1`, the “activity change, negative = inhibition” value is 5.96% [at 57.5 µM].
Take `O=C(CN1CCN(Cc2ccc(F)cc2Cl)C1=O)NCc1cccs1`: the “activity change, negative = inhibition” value is -0.134%.
For `COC(OC)c1ccnc(SCc2ccccc2Cl)n1`, the “activity change, negative = inhibition” value was -7.52% [at 57.5 µM].
Turning to `CCOc1ccc(C2NC(=S)NC3=C2CCc2ccccc23)cc1` (stereo not given), the “activity change, negative = inhibition” value was 0.15% [at 57.5 µM].
On the same count and under the same terms, for `CC1CCCCC1NC(=O)CO/N=C/c1ccc(OC(F)F)cc1` (stereo not given) the value was -9.33%.
As for `OCCCNc1nccc(-c2cc(Nc3cccc(Cl)c3)ncn2)n1`, the Potency was 22.4 µM (active).
In the case of `CCOc1ccc(-c2nc(N)ncc2-c2ccccc2OC)c(O)c1`, the “activity change, negative = inhibition” value was -12.6% [at 57.5 µM].
In the case of `CCOCCCNC(=O)C(NC(=O)Cc1c[nH]c2ccccc12)c1ccc(OC)cc1` (stereo not given), the “activity change, negative = inhibition” value is -5%.
With `O=C(NC(=S)NC1CCSC1=O)c1ccccc1F` (stereo not given), the Potency was 20 µM (active).
Turning to `O=C(COC(=O)c1ccccc1)Nc1cccc(S(=O)(=O)N2CCOCC2)c1`, the “activity change, negative = inhibition” value was -7.82%.
`CCOC(=O)c1c(C)oc(C)c(C(=O)OCC)c1=O`: the “activity change, negative = inhibition” value was 0.8% [at 57.5 µM].
The same measure, in the same setting: for `O=C1CC(c2c(F)cccc2Cl)C(n2cncn2)C(O)=C1C1NCCc2ccccc21` (stereo not given) the value was -2.18%.
In the case of `COc1ccc(-n2cnnc2SCC(=O)Nc2cccc([N+](=O)[O-])c2)cc1`, the “activity change, negative = inhibition” value was 4.62%.
`Cc1cccc(N=Nc2c(C)[nH]n(-c3ccccc3)c2=O)c1`: the Potency was 7.08 µM (active).
As to `NS(=O)(=O)c1cccc(NC(=O)CSc2nc3ccccc3n2-c2ccccc2)c1`, the “activity change, negative = inhibition” value is -7.08%.
Same read-out and setting: for `Cc1cccc(-n2c(Cc3cc(=O)[nH]c(=O)[nH]3)nnc2SCC(=O)Nc2cccc(C(F)(F)F)c2)c1` the value was 6.29%; for `O=C(N/N=C1\CCSC1)c1cc(Cl)ccc1O`, 1.16%.
With `COc1ccc(CCc2nnc(CCC(=O)NCc3cnn(-c4ccccc4C)c3)o2)cc1`, the “activity change, negative = inhibition” value was 0.463%.
As for `O=C(Nc1ccc2oc(-c3ccccc3F)nc2c1)c1ccco1`, the “activity change, negative = inhibition” value is 0.33%.
In the case of `CC(=O)c1cccc(NC(=O)[C@@H](NC(N)=O)C(C)C)c1`, the “activity change, negative = inhibition” value was -0.0389%.
`CN(C)S(=O)(=O)c1ccc(C(=O)NCC(C)(C)N2CCOCC2)cc1`: the “activity change, negative = inhibition” value was -14.2% [at 57.5 µM].
Take `CCOC(=O)CN(C(=O)COc1nc(-c2ccccc2)cc(C)c1C#N)c1ccc(F)cc1`: the “activity change, negative = inhibition” value was 3.15% [at 57.5 µM].
For `O=C(Cc1ccc(F)cc1)N1CCN=C1SCc1cccc([N+](=O)[O-])c1`, the “activity change, negative = inhibition” value was -1.53%.
Consider `COc1ccc(Cl)cc1C(=O)NNC(=O)c1nc2nc(C)cc(C)n2n1`, for which the “activity change, negative = inhibition” value was -1.38% [at 57.5 µM].
As for `O=C(O)/C=C/c1ccc2c(c1)OCCO2`, the “activity change, negative = inhibition” value was -8.38% [at 57.5 µM].
`O=[N+]([O-])c1ccc2c(c1)C(N1CCOCC1)/C(=C/C1(O)CCCCC1)O2` (stereo not given): the “activity change, negative = inhibition” value was -3.12%.
The same measure, in the same setting: for `CCNC(=O)COc1cc(C)c(Br)c(C)c1` the value was -13.4%; for `CCC(C)NC(=O)CN(C1CCCCC1)S(C)(=O)=O` (stereo not given), -0.213%.
In the case of `CN(C)c1ccc(Nc2c3c4c(cccc4n(C)c2=O)C(=O)c2ccccc2-3)cc1`, the Potency is 3.16 µM (active).
As for `COCC1CCCN(Cc2nc(-c3ccc4c(c3)OCO4)no2)C1` (stereo not given), the “activity change, negative = inhibition” value is 2.16%.
For `CC(C)(C)c1cc(P(=O)(c2ccccc2)c2ccccc2)ccc1O`, the “activity change, negative = inhibition” value is 8.91% [at 57.5 µM].
Same read-out and setting: the same measure for `O=C(CSc1nncs1)NC1CCCc2ccccc21` (stereo not given): -7%.
